From the supplement of paper PMC3334620
In all, about 33,000 sequences were measured (“E-score (-0.5 to 0.5)”: median about -0.054, highest 2% from about 0.35 on). Only a selection was taken, and the highest values are over-represented in it overall.

molecular target: T1, Stb5 (UniProt P38699); assay: PBM E-score (8-mer binding enrichment) (E-score (-0.5 to 0.5)); higher = stronger / more preferred TF binding; settings: protein concentration: 200 nM; construct: GST-full length
T1 sequence: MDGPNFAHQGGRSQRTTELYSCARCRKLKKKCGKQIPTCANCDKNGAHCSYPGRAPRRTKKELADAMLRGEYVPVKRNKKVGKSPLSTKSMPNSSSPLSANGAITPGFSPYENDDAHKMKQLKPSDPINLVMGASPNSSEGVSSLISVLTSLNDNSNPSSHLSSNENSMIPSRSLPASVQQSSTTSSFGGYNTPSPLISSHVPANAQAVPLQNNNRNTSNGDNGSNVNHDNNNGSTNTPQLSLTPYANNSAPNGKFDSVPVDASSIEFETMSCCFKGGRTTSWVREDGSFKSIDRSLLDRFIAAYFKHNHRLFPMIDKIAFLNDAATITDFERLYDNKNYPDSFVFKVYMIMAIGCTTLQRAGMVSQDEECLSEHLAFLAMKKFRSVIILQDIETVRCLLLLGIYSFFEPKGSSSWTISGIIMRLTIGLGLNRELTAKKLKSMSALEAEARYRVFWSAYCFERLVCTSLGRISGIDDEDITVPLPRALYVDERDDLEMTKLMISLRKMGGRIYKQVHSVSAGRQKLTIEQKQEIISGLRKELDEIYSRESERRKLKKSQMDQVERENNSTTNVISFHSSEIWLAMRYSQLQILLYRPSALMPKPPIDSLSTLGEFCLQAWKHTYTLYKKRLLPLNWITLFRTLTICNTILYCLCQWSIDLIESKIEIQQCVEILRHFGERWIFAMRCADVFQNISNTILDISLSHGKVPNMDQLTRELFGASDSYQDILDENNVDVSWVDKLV
Protocol: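 Universal 'all 10-mer' protein binding microarrays (Agilent AMADID 015681) probed with GST-tagged S. cerevisiae TFs (full-length or DBD) made by in vitro transcription/translation (PURExpress), about 100-200 nM. Bound TF was detected with fluorescent anti-GST. Each ungapped 8-mer (which stands for itself and its reverse complement) is scored by the PBM enrichment score (E-score), a modified Wilcoxon-Mann-Whitney statistic from -0.5 to +0.5, computed with the Universal PBM Analysis Suite. Scale: above 0.35 generally sequence-specific binding.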

Sequence	PBM E-score
AGACGGTC	0.142
GGTGATCA	0.0514
AATGTCCA	-0.0901
CGGGCATA	0.419
AGAGAAGC	-0.27
AGCGGCCA	0.177
ACCGGACA	0.321
AATTGATG	0.0383
ACGGAGAA	0.188
AAATGCCC	0.0775
AGCGGCAA	0.2
CGCGTCTC	0.0131
CAATGGCA	0.022
CCCCGACG	0.449
GCCGCAAA	0.182
AACACCGT	0.472
ATAATGAA	-0.076
GGCCGCCA	0.141
AACCGCGA	0.272
GGCTCCGA	0.0871
CTCTGCCA	-0.235
AGCCCGCT	0.317
CGCCTCGA	0.0565
AGTCAAGC	-0.3
CATGTCCG	0.273

Sequence	PBM E-score
ACACCGTG	0.416
CAGTGCGC	-0.135
AGCGCCTC	-0.0428
AGCCCCGG	0.404
CGCACCGC	0.352
CAGTCCGC	0.252
ATCCTTTC	-0.195
AACACCAT	0.0943
ATAGCCGC	0.312
ACCCCCGT	0.365
CTTGGGTA	-0.128
CCGGTGCC	0.328
GACGGTGA	0.325
CGGTCGTA	0.381
GAGTCTGA	-0.308
AGGGCCCT	-0.173
ACGGTCAG	-0.0787
GCCGCCGA	0.329
CGGGCTTC	0.293
AACCGTTA	-0.101
CAACCCCC	0.14
AACCGTGT	-0.115
ATACGGGC	0.103
ACCGCTCC	0.323
TACCCACA	-0.228

Sequence	PBM E-score
GGGGGCTA	0.0408
GGGCTTTA	0.326
TCCACCAA	-0.103
CTATAATC	0.019
AAGCCCGT	0.417
AAGTCCAT	0.0307
AGGGCGCC	-0.0741
AACGTCCC	-0.0635
AGCGCCAC	0.162
ATTCTTGG	-0.0109
CCCCGCAC	0.236
AGTCCGAA	0.299
CACAACGG	0.166
CAATTAAA	-0.00358
AACGCCGT	0.437
CCGATCGG	0.413
CCGCGGCA	0.367
CGGATCTA	0.424
GCCGACGC	0.316
CCGCGTTC	0.193
GCACCGGC	0.353
CGCATTGC	-0.0359
CGACTCCA	-0.0871
ATTGCCGG	0.408
ACTGCCGC	0.311

Sequence	PBM E-score
CCGAACTA	0.177
ATCTCTGA	-0.172
AGGCAGTA	-0.205
CCGGTGTC	0.408
ACCGTCGG	0.392
ATGATCGG	0.297
ATTACCGC	0.419
AATTGGCG	0.063
CCCGACGG	0.437
TTATAGAA	-0.0532
GACATCCA	-0.0118
CCGACGCC	0.315
GTCGGAGA	0.373
CGCCGTTC	0.306
CTGGTGTC	-0.178
CAGGTCCG	0.237
TAGGTCCA	-0.0733
AAAGGACT	-0.0879
AAGTACCA	-0.0936
GCTCGGAC	0.242
CGCTCCGC	0.164
CCGACGAC	0.312
GGGGTTTA	0.329
AAAGGCCG	0.446
CAAACACG	-0.114

Sequence	PBM E-score
ACGCCGGC	0.389
CAGCCCCG	0.267
CGGACCGA	0.4
TTCTCAAA	-0.128
GAAGGGGC	-0.11
TAACCCGA	0.225
GCTCTGAA	-0.166
AGCTCCCG	-0.0713
ACAGACCC	-0.00703
CCCTCTTA	-0.167
GCGGTGAC	0.358
CAAGTCCA	-0.171
AATCCCCG	0.452
CGCGGGGC	0.321
GACCCCGA	0.377
ACACCGAT	0.447
CGCTTGGA	-0.0324
AACACCGG	0.474
TAAAACTA	-0.0104
ACGGAGAT	0.403
CTAAAAGC	0.0851
GACACCCC	0.014
CTTCGGCA	0.209
AACGGATC	0.16
AGGAGACA	-0.131

Sequence	PBM E-score
ACAGGTCA	-0.136
CTTGTCTA	-0.11
CTCCGCCC	0.397
CGGATGTC	0.223
AAGGCGCT	0.109
AGCGGGAT	0.25
AACGCGAC	-0.173
AACCTTCC	-0.135
ACCGCCCT	0.268
CACCGTCG	0.373
CGTGTCCC	-0.0774
CGTCTAAA	-0.027
GCGGCTAC	0.192
AACGGACA	0.298
CGGGTATA	0.403
AAGTCCGG	0.43
GAGGCTGC	-0.213
GGGTCGTA	0.00669
AATACTGA	-0.19
AAGGGCAT	-0.336
ACAGTTAC	-0.0633
TATACCGA	0.26
GCGATTCA	0.00506
ACGAGAAA	-0.0778
GGGCCGAC	0.355

Sequence	PBM E-score
AATCAATT	-0.151
ACCGCTAA	0.263
ACGGTGAT	0.367
ACCCATCG	0.1
AAGGCCTG	-0.0882
ATTAGCTG	-0.119
CCGCGCGC	0.281
CGACTTAC	0.0696
GACCGGAC	0.387
AGCCTGCC	-0.229
AGCACCTG	-0.14
CCATAACG	-0.0562
CCCGGGGC	0.258
AAATCCGG	0.376
ATTACCTC	0.0374
ACGGGCAG	-0.0575
AACCGTCC	-0.0366
ACCGACAG	0.363
CTCGGATA	0.0597
ATACCGTA	0.259
CTGGCCAC	-0.199
GCTGGAAA	-0.0514
